According to PubChem BioAssay AID602400 (Sanford-Burnham Center for Chemical Genomics, 2012):
Activity calls are given as the source filed them. No rule for the calls is given here.

assay: Bfl-1 counter-screen inhibitors, SAR follow-up, counter-screen for UBC13 polyubiquitination inhibitor project, biochemical, set 4 (AID 602400); conditions: Bfl-1 counterscreen for UBC13 inhibitors

| Compound | IC50 |
| --- | --- |
| Cc1ccc(NC(=O)C2CCCN(c3ncnc4c3nc3n4CCCCC3)C2)cc1F (stereo not drawn) | > 100 µM (inactive) |
| O=C(NCCCN1CCN(c2ccccc2)CC1)C1CCCN(c2ncnc3c2nc2n3CCCCC2)C1 (stereo not drawn) | > 100 µM (inactive) |
| O=C(C1CCN(c2ncnc3c2nc2n3CCCCC2)CC1)N1CCN(c2ncccn2)CC1 | > 100 µM (inactive) |
| COc1ccc(Cl)cc1NC(=O)C1CCN(c2ncnc3c2nc2n3CCCCC2)CC1 | > 100 µM (inactive) |
| O=C(NCC1CCN(Cc2cccc(Cl)c2)CC1)C1CCCN(c2ncnc3c2nc2n3CCCC2)C1 (stereo not drawn) | > 100 µM (inactive) |
| CCC1CCCCN1CCCNC(=O)C1CCN(c2ncnc3c2nc2n3CCCCC2)CC1 (stereo not drawn) | > 100 µM (inactive) |
| Cc1cccc(NC(=O)C2CCCN(c3ncnc4c3nc3n4CCCC3)C2)c1 (stereo not drawn) | > 100 µM (inactive) |
| O=C(NCc1cccc(Cl)c1)C1CCCN(c2ncnc3c2nc2n3CCCC2)C1 (stereo not drawn) | > 100 µM (inactive) |
| Cc1ccc(NC(=O)C2CCCN(c3ncnc4c3nc3n4CCCC3)C2)cc1C (stereo not drawn) | > 100 µM (inactive) |
| Cc1cc(Cl)ccc1NC(=O)C1CCN(c2ncnc3c2nc2n3CCCCC2)CC1 | > 100 µM (inactive) |
| O=C(NCC1CCN(Cc2cccc(Cl)c2)CC1)[C@H]1CCCN(c2ncnc3c2nc2n3CCCCC2)C1 | > 100 µM (inactive) |
| Cc1ccc(NC(=O)C2CCN(c3ncnc4c3nc3n4CCCCC3)CC2)cc1Br | > 100 µM (inactive) |
| Cc1ccc(NC(=O)C2CCN(c3ncnc4c3nc3n4CCCC3)CC2)cc1Br | 14.7 µM (active) |
| Cc1ccc(C)c(N2CCN(CCCNC(=O)C3CCCN(c4ncnc5c4nc4n5CCCCC4)C3)CC2)c1 (stereo not drawn) | > 100 µM (inactive) |
| O=C(c1ccco1)N1CCN(C(=O)C2CCN(c3ncnc4c3nc3n4CCCCC3)CC2)CC1 | > 100 µM (inactive) |
| Cc1ccc(NC(=O)C2CCN(c3ncnc4c3nc3n4CCCCC3)CC2)cc1Cl | > 100 µM (inactive) |
| O=C(Nc1ccc(F)c(Cl)c1)C1CCN(c2ncnc3c2nc2n3CCCCC2)CC1 | > 100 µM (inactive) |
| O=C(Nc1cc(F)ccc1F)C1CCN(c2ncnc3c2nc2n3CCCCC2)CC1 | > 100 µM (inactive) |
| O=C(NCC1CCN(Cc2ccc(F)cc2)CC1)C1CCCN(c2ncnc3c2nc2n3CCCCC2)C1 (stereo not drawn) | > 100 µM (inactive) |

| Compound | IC50 |
| --- | --- |
| COc1ccccc1N1CCN(CCCNC(=O)C2CCCN(c3ncnc4c3nc3n4CCCCC3)C2)CC1 (stereo not drawn) | > 100 µM (inactive) |
| O=C(Nc1cccc(Cl)c1)C1CCN(c2ncnc3c2nc2n3CCCCC2)CC1 | > 100 µM (inactive) |
| CCCN1CCN(C(=O)C2CCN(c3ncnc4c3nc3n4CCCCC3)CC2)CC1 | > 100 µM (inactive) |
| O=C(C1CCN(c2ncnc3c2nc2n3CCCCC2)CC1)N1CCOCC1 | > 100 µM (inactive) |
| O=C(NCCCN1CCCCC1)C1CCN(c2ncnc3c2nc2n3CCCCC2)CC1 | > 100 µM (inactive) |
| Cc1cc(C)cc(NC(=O)C2CCN(c3ncnc4c3nc3n4CCCCC3)CC2)c1 | 72.9 µM (active) |
| O=C(NCC1CCN(Cc2ccccc2Cl)CC1)C1CCCN(c2ncnc3c2nc2n3CCCCC2)C1 (stereo not drawn) | > 100 µM (inactive) |
| O=C(Nc1ccc(CN2CCCCC2)cc1)C1CCN(c2ncnc3c2nc2n3CCCCC2)CC1 | > 100 µM (inactive) |
| O=C(NCc1ccc(Cl)c(Cl)c1)C1CCN(c2ncnc3c2nc2n3CCCC2)CC1 | > 100 µM (inactive) |
| O=C(NCC1CCN(Cc2ccccc2F)CC1)C1CCCN(c2ncnc3c2nc2n3CCCCC2)C1 (stereo not drawn) | > 100 µM (inactive) |
| O=C(C1CCN(c2ncnc3c2nc2n3CCCCC2)CC1)N1CCN(c2ccccc2)CC1 | > 100 µM (inactive) |
| Cc1ccc(NC(=O)C2CCN(c3ncnc4c3nc3n4CCCC3)CC2)cc1C | 20.8 µM (active) |
| Cc1ccc(NC(=O)C2CCN(c3ncnc4c3nc3n4CCCCC3)CC2)c(Cl)c1 | > 100 µM (inactive) |
| O=C(NCC1CCN(Cc2cccc(Cl)c2)CC1)[C@H]1CCCN(c2ncnc3c2nc2n3CCCC2)C1 | > 100 µM (inactive) |
| Cc1ccc(C)c(CN2CCC(CNC(=O)C3CCCN(c4ncnc5c4nc4n5CCCCC4)C3)CC2)c1 (stereo not drawn) | > 100 µM (inactive) |
| Cc1ccc(NC(=O)C2CCCN(c3ncnc4c3nc3n4CCCC3)C2)cc1F (stereo not drawn) | > 100 µM (inactive) |
| CC1CCCC(C)N1CCCNC(=O)C1CCCN(c2ncnc3c2nc2n3CCCCC2)C1 (stereo not drawn) | > 100 µM (inactive) |
| O=C(NCc1ccc(Cl)c(Cl)c1)C1CCN(c2ncnc3c2nc2n3CCCCC2)CC1 | > 100 µM (inactive) |
| O=C(NCC1CCN(Cc2cccc(Cl)c2)CC1)[C@@H]1CCCN(c2ncnc3c2nc2n3CCCC2)C1 | > 100 µM (inactive) |
